These results are taken from PubChem BioAssay (EPA / NIEHS).

Active and inactive are the calls of the source. How the source made its calls: active means hit-call score of the fitted dose curve at least 0.9, where 1 is the maximum; inactive means score below 0.9.

Usually AC50 stands for the concentration at which the activity in the assay is half-maximal.

Conditions in all cases: actives raise or lower the signal
A short description of assay [1]: CEETOX_H295R_11DCORT_noMTC: CeeTox H295R High-throughput Steroidogenesis Assay for 11-Deoxycortisol (11DCORT), maximum tolerated concentration (MTC) filtered results only (AID 2283911). The method in brief: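 Steroidogenesis was stimulated in H295R cells with 10 uM forskolin for 48 h before a 48 h chemical exposure. Secreted 11-deoxycortisol was measured by tandem mass spectrometry and fitted bidirectionally against DMSO controls.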

The nature of assay [2]: CEETOX_H295R_OHPREG_noMTC: CeeTox H295R High-throughput Steroidogenesis Assay for OH-Pregnenolone (OHPREG), maximum tolerated concentration (MTC) filtered results only (AID 2283912). The method in brief:
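Readout is HPLC-MS/MS quantification of 17alpha-hydroxypregnenolone released by forskolin-stimulated H295R cells over 48 h of chemical exposure, DMSO as baseline.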

A short description of assay [3]: CEETOX_H295R_OHPROG_noMTC: CeeTox H295R High-throughput Steroidogenesis Assay for OH-Progesterone (OHPROG), maximum tolerated concentration (MTC) filtered results only (AID 2283914). The method in brief:
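Analysis uses all tested concentrations, without maximum-tolerated-concentration screening by MTT. H295R cells, forskolin-primed (10 uM, 48 h), receive chemical for 48 h; hormone in medium measured by HPLC-MS/MS, with bidirectional curve fitting against DMSO.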

Assay [4] in a line: CEETOX_H295R_CORTISOL_noMTC: CeeTox H295R High-throughput Steroidogenesis Assay for Cortisol, maximum tolerated concentration (MTC) filtered results only (AID 2283916). The method in brief: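 H295R adrenal cells were pre-stimulated 48 h with 10 uM forskolin, then exposed 48 h to test chemical in 0.1% DMSO. Medium cortisol was measured by MTBE extraction and HPLC-MS/MS; bidirectional fit versus DMSO, concentrations not MTC-filtered.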

A short description of assay [5]: CEETOX_H295R_CORTIC_noMTC: CeeTox H295R High-throughput Steroidogenesis Assay for Corticosterone (CORTIC), maximum tolerated concentration (MTC) filtered results only (AID 2283917). The method in brief: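 Forskolin-stimulated (10 uM, 48 h) H295R cells are dosed 48 h with chemical in DMSO (0.1% final); corticosterone change is quantified by HPLC-MS/MS and fitted bidirectionally against DMSO, unfiltered for MTT-derived MTC.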

A short description of assay [6]: CEETOX_H295R_DOC_noMTC: CeeTox H295R High-throughput Steroidogenesis Assay for DOC, maximum tolerated concentration (MTC) filtered results only (AID 2283918). The method in brief:
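H295R cells prestimulated 48 h with 10 uM forskolin, then exposed 48 h to test chemical (0.1% DMSO final). Medium 11-deoxycorticosterone extracted with MTBE, quantified by HPLC-MS/MS; bidirectional fit versus DMSO, concentrations not MTC-filtered.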

A short description of assay [7]: CEETOX_H295R_ESTRADIOL_noMTC: CeeTox H295R High-throughput Steroidogenesis Assay for Estradiol, maximum tolerated concentration (MTC) filtered results only (AID 2283919). The method in brief: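 Readout: dansyl-derivatized estradiol quantified by LC-MS/MS in medium from H295R cells dosed 48 h (0.1% DMSO) following 48 h forskolin (10 uM) prestimulation. Gain or loss of signal fitted against DMSO; no MTC filtering applied.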

Assay [8] can be described thus: CEETOX_H295R_PROG_noMTC: CeeTox H295R High-throughput Steroidogenesis Assay for Progesterone (PROG), maximum tolerated concentration (MTC) filtered results only (AID 2283920). The method in brief:
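Progesterone synthesis in the human adrenal line H295R is measured by HPLC-MS/MS after 48 h chemical exposure following 48 h forskolin (10 uM) stimulation. Activity in either direction is fitted relative to DMSO.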

A short description of assay [9]: CEETOX_H295R_ESTRONE_noMTC: CeeTox H295R High-throughput Steroidogenesis Assay for Estrone, maximum tolerated concentration (MTC) filtered results only (AID 2283921). The method in brief: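 Estrone in spent medium, quantified by tandem MS following dansyl chloride derivatization, after 48 h chemical exposure (0.1% DMSO) of forskolin-prestimulated (10 uM, 48 h) H295R cells; concentrations not MTC-filtered, bidirectional fit against DMSO.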

Assay [10] in a line: CEETOX_H295R_ANDR_noMTC: CeeTox H295R High-throughput Steroidogenesis Assay for Androstenedione (ANDR), maximum tolerated concentration (MTC) filtered results only (AID 2283915). The method in brief: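 Androstenedione secreted into medium was measured by LC-MS/MS after MTBE extraction. Human adrenal H295R cells received 10 uM forskolin for 48 h before 48 h chemical exposure (0.1% DMSO). Gain or loss fitted against DMSO, including concentrations above the MTT-derived MTC.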

For the molecule `c1ccc2cc3ccccc3cc2c1`, the molecule was called inactive in [1], in assay [2], in [3], in assay [4], in assay [5] and in assay [6]. The molecule was called inactive in [7], in assay [8] and in assay [9].

Regarding `O=S(=O)(O)c1ccc(N=Nc2c(O)ccc3cc(S(=O)(=O)O)ccc23)cc1`, the molecule was called inactive in assay [1], in [2], in assay [3], in [4], in assay [5] and in [6]. The call in assay [8] was inactive.

In the case of `Cc1nc(-c2ccccn2)ncc1C(=O)Nn1cc(C)c2cc(F)ccc21`, the AC50 in [1] was 13.2 µM (active); in assay [2], 4.1 µM (active); in assay [3] it was 8.28 µM (active); in assay [10], 22.5 µM (active); in assay [4] it was 12.7 µM (active); in [5] it was 9.57 µM (active). For the same molecule, the AC50 in [6] is 5.19 µM (active); in assay [8], 3.34 µM (active). In addition, the call in assay [7] and in assay [9] was inactive.
